{"source": "PubChem BioAssay (NCATS)", "note": "Results filed as inconclusive are left out. A call without a number means that no potency is given here. Activity calls are given as the source filed them. Calls come from the whole dose curve; as a rule, active = well fitted inhibition curve with a large enough effect; inconclusive = small, poorly fitted or top-dose-only effect; inactive = flat fitted curve, though single readings scatter."}
{"biological_target": "Luciferin 4-monooxygenase (Photinus pyralis) (UniProt P08659)", "sequence (P08659 whole entry, looked up)": "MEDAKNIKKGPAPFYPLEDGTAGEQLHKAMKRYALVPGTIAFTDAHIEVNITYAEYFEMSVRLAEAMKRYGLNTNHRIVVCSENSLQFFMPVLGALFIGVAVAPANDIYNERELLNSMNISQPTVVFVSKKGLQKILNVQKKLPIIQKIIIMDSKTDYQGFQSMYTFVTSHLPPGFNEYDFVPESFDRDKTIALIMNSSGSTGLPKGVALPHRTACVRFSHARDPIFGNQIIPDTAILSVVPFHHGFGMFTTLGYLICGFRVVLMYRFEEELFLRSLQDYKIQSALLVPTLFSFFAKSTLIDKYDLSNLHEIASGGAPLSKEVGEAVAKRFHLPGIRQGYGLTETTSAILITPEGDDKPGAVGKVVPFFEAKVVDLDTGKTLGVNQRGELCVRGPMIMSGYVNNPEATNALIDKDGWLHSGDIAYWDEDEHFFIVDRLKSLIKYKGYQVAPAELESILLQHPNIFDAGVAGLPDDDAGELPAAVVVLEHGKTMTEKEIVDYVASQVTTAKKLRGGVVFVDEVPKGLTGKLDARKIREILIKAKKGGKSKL", "experiment": "Biochemical firefly luciferase enzyme assay for NPC (AID 624030);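 note: purified P. pyralis luciferase at 10 nM with luciferin and ATP substrate; nearly all actives have a fitted effect of over 70% in size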", "settings": "purified P. pyralis luciferase, luminescence, 5 min; series mostly up to 58.6 µM", "in_short": "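Counter-screen for direct inhibition of the luciferase enzyme by approved-drug library compounds, run at 10 nM enzyme in 50 mM Tris acetate (final). Luminescence was read within 5 min of enzyme-buffer addition and normalized to PTC124 versus DMSO (0%).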"}
{"smiles": "O=C1CC[C@H](C(=O)N2CCCCC2)N1", "Potency": "inactive"}
{"smiles": "CC(=O)N(CC(O)CO)c1c(I)c(C(=O)NCCO)c(I)c(C(=O)NCC(O)CO)c1I", "note": "(configuration not stated)", "Potency": "inactive"}
{"smiles": "CCOc1ccc(NS(=O)(=O)c2ccc(N)cc2)nn1", "Potency": "inactive"}
{"smiles": "C=CC[N+]1([C@H]2C[C@H]3[C@@H]4CC[C@H]5C[C@H](OC(C)=O)[C@@H](N6CCCCC6)C[C@]5(C)[C@H]4CC[C@]3(C)[C@H]2OC(=O)CC)CCCCC1", "Potency": "inactive"}
{"smiles": "O=C1CC2(CCCC2)CC(=O)N1CCNCC1COc2ccccc2O1", "note": "(configuration not stated)", "Potency": "inactive"}
{"smiles": "O=C(O)Cc1ccccc1Oc1ccc(Cl)cc1Cl", "Potency": "inactive"}
{"smiles": "CC(CCc1ccc2c(c1)OCO2)NN", "note": "(configuration not stated)", "Potency": "inactive"}
{"smiles": "Nc1c(NC/C=C\\COc2cc(CN3CCCCC3)ccn2)c(=O)c1=O", "Potency": "inactive"}
{"smiles": "COc1cc(C(=O)OC(COCCC(C)C)CN2CCOCC2)cc(OC)c1OC", "note": "(configuration not stated)", "Potency": "inactive"}
{"smiles": "O=C(COCCOCCOCC(=O)Nc1c(I)cc(I)c(C(=O)O)c1I)Nc1c(I)cc(I)c(C(=O)O)c1I", "Potency": "inactive"}
{"smiles": "CN(C(=O)C(Cl)Cl)c1ccc(OC(=O)c2ccco2)cc1", "Potency": "inactive"}
{"smiles": "OCCCc1ccccc1", "Potency": "inactive"}
{"smiles": "CC(=O)Nc1ccc(S(=O)(=O)Nc2cc(C)on2)cc1", "Potency": "inactive"}
{"smiles": "Cn1cc(S(C)=O)c(=O)c2ccc(F)cc21", "note": "(configuration not stated)", "Potency": "inactive"}
{"smiles": "CC[N+](CC)(CC)CCOC(=O)C(C1CCCC1)C1CCCC1", "Potency": "inactive"}
{"smiles": "Oc1ccc(CCNCCCCCCNCCc2ccccc2)cc1O", "Potency": "inactive"}
{"smiles": "CO/N=C(/C(=O)N[C@@H]1C(=O)N2C(C(=O)[O-])=C(C[n+]3ccn4ncccc43)CS[C@H]12)c1nsc(N)n1", "Potency": "inactive"}
{"smiles": "CC(=O)Nc1ccn(C2COC(COC(=O)c3ccccc3)O2)c(=O)n1", "note": "(configuration not stated)", "Potency": "inactive"}
{"smiles": "CN(C)CCOC1=Cc2ccccc2Sc2ccc(Cl)cc21", "Potency": "inactive"}
{"smiles": "O=C(CCC1CCN(Cc2ccccc2)CC1)c1ccc2c(c1)NCCCC2", "Potency": "inactive"}
{"smiles": "Cc1nc([N+](=O)[O-])cn1-c1ccc([N+](=O)[O-])cc1", "Potency": "inactive"}
{"smiles": "Cc1ccc2c(Cl)cc(Cl)c(O)c2n1", "Potency": "inactive"}
